In PubChem BioAssay (NCATS):
Active and inactive are the calls of the source. Calls come from the whole dose curve; as a rule, active = well fitted inhibition curve with a large enough effect; inconclusive = small, poorly fitted or top-dose-only effect; inactive = flat fitted curve, though single readings scatter.

test system: Nanoluciferase (engineered Oplophorus gracilirostris luciferase); experiment: Primary Nanoluciferase (NLuc) qHTS assay for identification of artifact compounds. (AID 1845222); conditions: NLuc-conditioned medium, Nano-Glo luminescence, 5 min; series mostly up to 54.1 µM; activity, negative = inhibition: at the top concentration;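 note: 0% = DMSO and -100% = no enzyme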
Summary of the method: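 Concentration-response data were obtained by luminescence after 5 min with Nano-Glo substrate at 1:100. The enzyme was diluted S16 NLuc-expressing cell medium, preincubated with compound for 15 min at RT. Curves were fitted with a 4-parameter Hill model.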

Structure (SMILES) | activity, negative = inhibition
C[C@@H]1O[C@@H](O[C@@H]2\C=C/C=C\C=C/C=C\C[C@H](C)OC(=O)/C=C\[C@H]3O[C@@H]3C[C@H](O)C[C@]3(O)C[C@@H](O)[C@@H](C(=O)O)[C@H](C2)O3)[C@H](O)[C@H](N)[C@@H]1O | -1.41% (inactive)
COc1c2c(c(C)c3c1C(=O)OC3)OC1(C)CC(O)C34OC(OC)(CCC3(C)C1C2)OC4(C)CO (centres undefined) | 0.997% [at 25.7 µM] (inactive)
CC1(CO)CC(O)C2(C)CCC3(C)C(=CCC4C5(C=O)CCC(OC6OC(C(=O)O)C(O)C(O)C6OC6OC(C(=O)O)C(O)C(O)C6O)C(C)(C)C5CCC43C)C2C1 (centres undefined) | -13.8% [at 11.6 µM] (inactive)
CCC12CCCN3CCc4c(n(c5ccccc45)C(O)C1)C32 (centres undefined) | 3.66% (inactive)
CC1=CCC2C(C)(C)CCCC2(C)C1CC12OC1C(O)C(CO)=CC2O (centres undefined) | 0.563% (inactive)
CC(=O)O[C@H]1[C@H](O[C@H]2CC[C@]34C[C@]35CC[C@]3(C)[C@@H]([C@@]6(C)CC[C@@H](C(C)(C)O)O6)[C@@H](O)C[C@@]3(C)[C@@H]5C[C@H](O[C@@H]3O[C@H](CO)[C@@H](O)[C@H](O)[C@H]3O)[C@H]4C2(C)C)OC[C@@H](OC(C)=O)[C@@H]1O | -0.667% (inactive)
Cc1cc(OCCN2CCOCC2)nn1-c1ccc2ccccc2c1 | -3.84% (inactive)
COc1ccc(/C=C/C(=O)O[C@@H]2[C@@H](O)[C@@H](O)[C@H](O[C@H]3[C@@H]4C=CO[C@@H](O[C@@H]5O[C@H](CO)[C@@H](O)[C@H](O)[C@H]5O)[C@@H]4[C@@]4(CO)O[C@@H]34)O[C@H]2C)cc1 | 0.539% [at 25.7 µM] (inactive)
CC(C/C=C/C(C)(C)O)C1CCC(C)(O)C(O)C1 (centres undefined) | -2.91% (inactive)
